Test results: the supplement of paper PMC6897291
Where a name gives a salt, the structure may show the parent alone.

Tested on: U-2932
Assay: growth inhibition by drug alone (1 - RLU/untreated control) (fraction); higher = stronger inhibition
Details: 177Lu-lilotomab satetraxetan 0 ug/ml
Experimental: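 U-2932 ABC-DLBCL cells were pretreated or not for 18 h with 1 ug/ml 177Lu-lilotomab satetraxetan (600 MBq/mg), washed and seeded (3000 cells/well) on 384-well plates pre-printed with the Selleck Cambridge Cancer Compound library. Viability was read by RealTime-Glo luminescence on days 3-6 after seeding. Effect = 1 - RLU/mean RLU of the 48 untreated no-drug control wells per plate; Bliss score = (M-E)/(1-Fa), with E the expected Bliss-additive effect.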

SMILES	growth inhibition by drug alone (10 nM, time (day): 3)	growth inhibition by drug alone (10 nM, time (day): 4)	growth inhibition by drug alone (10 nM, time (day): 5)	growth inhibition by drug alone (10 nM, time (day): 6)	growth inhibition by drug alone (1000 nM, time (day): 3)	growth inhibition by drug alone (1000 nM, time (day): 4)	growth inhibition by drug alone (1000 nM, time (day): 5)	growth inhibition by drug alone (1000 nM, time (day): 6)
COc1cccc2c1C(=O)c1c(O)c3c(c(O)c1C2=O)C[C@@](O)(C(=O)CO)C[C@@H]3O[C@H]1C[C@H](N)[C@@H](O)[C@H](C)O1 [Epirubicin Hydrochloride]	0.0435	0.0793	0.0717	0.093	0.943	0.964	0.975	0.98
CNC(=O)c1ccc(N2C(=S)N(c3ccc(C#N)c(C(F)(F)F)c3)C(=O)C2(C)C)cc1F [MDV3100 (Enzalutamide)]	0.0921	0.0374	-0.126	-0.107	0.019	0.0335	-0.0413	-0.0245
COc1cc2/c(=N/c3ccc(Br)cc3F)nc[nH]c2cc1OCC1CCN(C)CC1 [Vandetanib (Zactima)]	-0.05	-0.0325	-0.0228	0.016	-0.236	-0.171	-0.167	-0.12
N#CC1(c2ccc(NC(=O)c3cccnc3NCc3ccncc3)cc2)CCCC1 [Apatinib (YN968D1)]	0.0813	0.0775	0.0186	-0.0775	-0.000689	0.0222	-0.108	-0.279
CO[C@@H](C(=O)N1Cc2[nH]nc(NC(=O)c3ccc(N4CCN(C)CC4)cc3)c2C1)c1ccccc1	0.0385	-0.0423	-0.0829	-0.0542	0.206	0.258	0.259	0.368
